Experimental data from PubChem BioAssay AID1159580 (chemical genetic matrix, 2015).
Values joined by “and” are separate entries in the source; they are usually repeats but may differ in a detail not shown here. Equal values may be shown once. Among all 5,500 compounds or so, about 2,000 (36%) were called active. Not shown: some 18% with an inconclusive outcome. Cut-off read from the data, not from the text of the source: active = normalized growth mostly below about 0.91 (no sharp cut-off); inconclusive = no clear call, values can overlap the other calls; inactive = mostly above about 0.92. The list shows a part of the results. Where a structure was tested more than once in an assay, its records may differ in their call.

Experiment: chemical genetic growth profiling, strain panel (AID 1159580);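 note: tested at 20 µM; growth read once vehicle control cultures reached saturation at 30 °C; 1 = growth at the plate median or of vehicle wells; lower values mean less growth of the strain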
Conditions: S. cerevisiae deletion strains, growth OD
[1] = locus YAL013W, strain DEP1, stronger effect = lower value
[2] = locus YDR150W, strain NUM1, stronger effect = lower value
[3] = locus YHR030C, strain SLT2, stronger effect = lower value
[4] = locus YHR079C, strain IRE1, stronger effect = lower value
[5] = locus YJL095W, strain BCK1, stronger effect = lower value
[6] = locus YJR066W, strain TOR1, stronger effect = lower value
[7] = locus YJR075W, strain HOC1, stronger effect = lower value
[8] = locus YLR113W, strain HOG1, stronger effect = lower value
[9] = locus YMR307W, strain GAS1, stronger effect = lower value
[10] = locus YNL128W, strain TEP1, stronger effect = lower value
[11] = locus YNL153C, strain GIM3, stronger effect = lower value
[12] = locus YNL183C, strain NPR1, stronger effect = lower value
[13] = locus YOR231W, strain MKK1, stronger effect = lower value
[14] = locus YPL256C, strain CLN2, stronger effect = lower value

Measured: normalized growth

O=C(O)c1ccccc1Nc1cccc(OCc2ccc3ccccc3n2)c1
inactive: [1] 0.996 | locus YAL040C, strain CLN3, stronger effect = lower value 0.932 | locus YCL061C, strain MRC1 (second series), stronger effect = lower value 0.997 | [2] 1 | locus YDR363W, strain ESC2, stronger effect = lower value 1 | locus YER002W, strain NOP16, stronger effect = lower value 1.01 | locus YGR078C, strain PAC10, stronger effect = lower value 0.967 | [3] 1.03 | [4] 1.03 | [5] 1.05 | [6] 0.968 | [7] 1.01 | [8] 1.01 | locus YMR263W, strain SAP30, stronger effect = lower value 0.999 | [9] 1.04 | [10] 0.957 | [11] 1.04 | locus YNL175C, strain NOP13, stronger effect = lower value 0.94 | [12] 0.981 | locus YNL197C, strain WHI3, stronger effect = lower value 0.934 | locus YNL224C, strain SQS1, stronger effect = lower value 0.95 | locus YNL322C, strain KRE1, stronger effect = lower value 1.02 | locus YOR083W, strain WHI5 (second series), stronger effect = lower value 0.959 | [13] 1.02 | locus YPL241C, strain CIN2, stronger effect = lower value 0.989 | [14] 1.02

O=C(O)c1ccccc1Nc1cccc(C(F)(F)F)c1
active: [1] 0.857 | locus YAL021C, strain ccr4, stronger effect = lower value 0.847 | locus YAL026C, strain drs2, stronger effect = lower value 0.837 | locus YAL030W, strain snc1, stronger effect = lower value 0.817 | locus YBL061C, strain skt5, stronger effect = lower value 0.845 | locus YBR009C, strain hhf1, stronger effect = lower value 0.848 | locus YBR021W, strain FUR4, stronger effect = lower value 0.764 | locus YBR171W, strain sec66, stronger effect = lower value 0.69 | locus YBR231C, strain swc5, stronger effect = lower value 0.827 | locus YBR279W, strain paf1, stronger effect = lower value 0.859 | locus YCL011C, strain gbp2, stronger effect = lower value 0.86 | locus YCL016C, strain dcc1, stronger effect = lower value 0.87 | locus YCL069W, strain vba3, stronger effect = lower value 0.834 | locus YCR088W, strain abp1, stronger effect = lower value 0.793 | locus YDL005C, strain med2, stronger effect = lower value 0.882 | locus YDL035C, strain GPR1, stronger effect = lower value 0.844 | locus YDL040C, strain nat1, stronger effect = lower value 0.852 | locus YDL074C, strain BRE1, stronger effect = lower value 0.768 | locus YDR001C, strain nth1, stronger effect = lower value 0.805 | locus YDR069C, strain doa4, stronger effect = lower value 0.896 | locus YDR137W, strain rgp1, stronger effect = lower value 0.623 | locus YDR159W, strain sac3, stronger effect = lower value 0.661 | locus YDR297W, strain sur2, stronger effect = lower value 0.849 | locus YDR334W, strain swr1, stronger effect = lower value 0.788 | locus YDR335W, strain msn5, stronger effect = lower value 0.849 | locus YDR392W, strain spt3, stronger effect = lower value 0.721 | locus YDR502C, strain sam2, stronger effect = lower value 0.915 | locus YEL003W, strain gim4, stronger effect = lower value 0.842 | locus YEL037C, strain rad23, stronger effect = lower value 0.831 | locus YEL061C, strain CIN8 (second series), stronger effect = lower value 0.815 | locus YER015W, strain faa2, stronger effect = lower value 0.869 | locus YER016W, strain bim1, stronger effect = lower value 0.837 | locus YER111C, strain swi4, stronger effect = lower value 0.829 | locus YER155C, strain BEM2 (second series), stronger effect = lower value 0.763 | locus YER155C, strain BEM2, stronger effect = lower value 0.914 | locus YER167W, strain BCK2, stronger effect = lower value 0.833 | locus YFR010W, strain ubp6, stronger effect = lower value 0.858 | locus YGL167C, strain pmr1, stronger effect = lower value 0.751 | locus YGL173C, strain kem1, stronger effect = lower value 0.843 | locus YGL227W, strain vid30, stronger effect = lower value 0.812 | locus YGL240W, strain doc1, stronger effect = lower value 0.853 | locus YGL253W, strain hxk2, stronger effect = lower value 0.811 | locus YGR229C, strain SMI1, stronger effect = lower value 0.727 | locus YGR252W, strain gcn5, stronger effect = lower value 0.645 | locus YHR027C, strain rpn1, stronger effect = lower value 0.862 | [4] 0.126 | locus YHR129C, strain ARP1, stronger effect = lower value 0.918 | locus YHR142W, strain chs7, stronger effect = lower value 0.775 | locus YIL066C, strain RNR3, stronger effect = lower value 0.824 | locus YJL092W, strain hpr5, stronger effect = lower value 0.801 | locus YJL095W, strain BCK1 (second series), stronger effect = lower value 0.848 | locus YJL115W, strain asf1, stronger effect = lower value 0.843 | locus YJL129C, strain trk1, stronger effect = lower value 0.565 | locus YJL154C, strain vps35, stronger effect = lower value 0.792 | locus YJL164C, strain tpk1, stronger effect = lower value 0.873 | locus YJL166W, strain qcr8, stronger effect = lower value 0.853 | locus YJL187C, strain SWE1, stronger effect = lower value 0.833 | locus YJR043C, strain POL32, stronger effect = lower value 0.775 | [6] 0.00921 | locus YKL160W, strain elf1, stronger effect = lower value 0.835 | locus YKR001C, strain vps1, stronger effect = lower value 0.85 | locus YKR026C, strain gcn3, stronger effect = lower value 0.79 | locus YKR091W, strain srl3, stronger effect = lower value 0.826 | locus YLL001W, strain dnm1, stronger effect = lower value 0.833 | locus YLL026W, stronger effect = lower value 0.829 | locus YLL041C, strain sdh2, stronger effect = lower value 0.803 | locus YLR027C, strain aat2, stronger effect = lower value 0.865 | [8] 0.137 | locus YLR221C, strain rsa3, stronger effect = lower value 0.838 | locus YLR258W, strain gsy2, stronger effect = lower value 0.83 | locus YLR262C, strain YPT6 (second series), stronger effect = lower value 0.634 | locus YLR320W, strain mms22, stronger effect = lower value 0.833 | locus YLR330W, strain CHS5, stronger effect = lower value 0.883 | locus YLR342W, strain FKS1 (second series), stronger effect = lower value 0.713 | locus YLR342W, strain FKS1, stronger effect = lower value 0.831 | locus YLR370C, strain arc18, stronger effect = lower value 0.808 | locus YLR384C, strain iki3, stronger effect = lower value 0.818 | locus YLR418C, strain cdc73, stronger effect = lower value 0.729 | locus YML120C, strain ndi1, stronger effect = lower value 0.842 | locus YMR058W, strain fet3, stronger effect = lower value 0.824 | locus YMR125W, strain sto1, stronger effect = lower value 0.835 | locus YMR129W, stronger effect = lower value 0.812 | locus YMR205C, strain PFK2, stronger effect = lower value 0.81 | locus YMR231W, strain pep5, stronger effect = lower value 0.817 | locus YNL071W, strain lat1, stronger effect = lower value 0.849 | [12] 0.0159 | locus YNL209W, strain ssb2, stronger effect = lower value 0.862 | locus YNL233W, strain BNI4, stronger effect = lower value 0.852 | locus YNL307C, strain MCK1, stronger effect = lower value 0.695 | locus YNL322C, strain KRE1 (second series), stronger effect = lower value 0.801 | locus YNR049C, strain mso1, stronger effect = lower value 0.813 | locus YOR001W, strain rrp6, stronger effect = lower value 0.872 | locus YOR070C, strain gyp1, stronger effect = lower value 0.848 | locus YOR080W, strain dia2, stronger effect = lower value 0.847 | locus YOR083W, strain WHI5, stronger effect = lower value 0.834 | locus YOR106W, strain vam3, stronger effect = lower value 0.821 | locus YOR184W, strain ser1, stronger effect = lower value 0.819 | [13] 0.105 | locus YOR265W, strain rbl2, stronger effect = lower value 0.843 | locus YOR270C, strain vph1, stronger effect = lower value 0.674 | locus YOR290C, strain snf2, stronger effect = lower value 0.852 | locus YPL051W, strain arl3, stronger effect = lower value 0.831 | locus YPL078C, strain atp4, stronger effect = lower value 0.807 | locus YPL240C, strain hsp82, stronger effect = lower value 0.836 | [14] 0.116
0.134 (active) and 0.985 (inactive): [3]
inactive: locus YBR023C, strain chs3, stronger effect = lower value 0.924 | locus YBR229C, strain ROT2, stronger effect = lower value 0.983 | locus YCL029C, strain bik1, stronger effect = lower value 0.999 | locus YDL101C, strain DUN1, stronger effect = lower value 0.972 | locus YDL185W, strain tfp1, stronger effect = lower value 0.979 | locus YDL192W, strain arf1, stronger effect = lower value 0.974 | locus YDR101C, strain arx1, stronger effect = lower value 0.984 | [2] 0.996 | locus YDR162C, strain NBP2, stronger effect = lower value 0.852 | locus YDR195W, strain ref2 0.998 | locus YDR318W, strain mcm21, stronger effect = lower value 0.959 | locus YDR388W, stronger effect = lower value 0.975 | locus YEL061C, strain CIN8, stronger effect = lower value 0.952 | locus YER110C, stronger effect = lower value 1.01 | locus YGL078C, strain dbp3, stronger effect = lower value 0.979 | locus YGL086W, strain mad1, stronger effect = lower value 0.96 | locus YGL248W, strain PDE1, stronger effect = lower value 0.92 | locus YGR135W, strain pre9, stronger effect = lower value 0.895 | locus YHR013C, strain ard1, stronger effect = lower value 0.988 | locus YHR079C, strain IRE1 (second series), stronger effect = lower value 0.988 | locus YHR094C, strain hxt1, stronger effect = lower value 1 | locus YHR200W, strain rpn10, stronger effect = lower value 0.95 | locus YIL073C, strain SPO22, stronger effect = lower value 0.858 | locus YIL125W, strain kgd1, stronger effect = lower value 0.981 | locus YIR030C, strain dcg1, stronger effect = lower value 0.965 | locus YJL134W, strain LCB3, stronger effect = lower value 0.994 | locus YJL168C, strain set2, stronger effect = lower value 0.99 | locus YJL187C, strain SWE1 (second series), stronger effect = lower value 0.941 | [7] 0.93 | locus YKL009W, strain mrt4, stronger effect = lower value 0.896 | locus YKL068W, stronger effect = lower value 0.99 | locus YKL085W, strain MDH1 (second series), stronger effect = lower value 0.957 | locus YKL085W, strain MDH1, stronger effect = lower value 0.957 | locus YKL190W, strain CNB1, stronger effect = lower value 0.962 | locus YLR039C, strain RIC1, stronger effect = lower value 0.808 | locus YLR058C, strain SHM2, stronger effect = lower value 0.951 | locus YLR102C, strain apc9, stronger effect = lower value 0.982 | locus YLR262C, strain YPT6, stronger effect = lower value 0.821 | locus YLR268W, strain sec22, stronger effect = lower value 0.914 | locus YLR357W, strain rsc2, stronger effect = lower value 0.873 | locus YLR371W, strain rom2, stronger effect = lower value 0.987 | locus YML016C, strain PPZ1, stronger effect = lower value 0.991 | locus YML032C, strain rad52, stronger effect = lower value 0.933 | locus YML124C, strain tub3, stronger effect = lower value 0.97 | locus YMR078C, strain ctf18, stronger effect = lower value 0.98 | locus YMR223W, strain ubp8, stronger effect = lower value 0.945 | [9] 0.842 | locus YNL067W, strain RPL9B, stronger effect = lower value 0.967 | [10] 1.01 | [11] 0.937 | locus YNL248C, strain rpa49, stronger effect = lower value 0.921 | locus YNL250W, strain rad50, stronger effect = lower value 0.994 | locus YNL271C, strain bni1, stronger effect = lower value 0.982 | locus YNL298W, strain CLA4, stronger effect = lower value 0.928 | locus YNR052C, strain pop2, stronger effect = lower value 0.993 | locus YOL012C, strain htz1 0.909 | locus YOL147C, strain pex11, stronger effect = lower value 0.975 | locus YOR061W, strain CKA2, stronger effect = lower value 0.947 | locus YOR069W, strain VPS5, stronger effect = lower value 0.991 | locus YOR136W, strain idh2, stronger effect = lower value 0.983 | locus YOR144C, strain elg1, stronger effect = lower value 0.978 | locus YOR316C, strain cot1, stronger effect = lower value 0.988 | locus YPL106C, strain sse1, stronger effect = lower value 0.968 | locus YPR119W, strain clb2, stronger effect = lower value 0.988 | locus YPR141C, strain kar3, stronger effect = lower value 0.99 | locus YPR163C, strain tif3, stronger effect = lower value 0.952 | locus YPR167C, strain met16, stronger effect = lower value 0.944 | strain wtn01, stronger effect = lower value 0.954
0.119 (active) and 0.83 (inactive): [5]
